This note sets out measurements from PubChem BioAssay.

For experiment [1], the system named is Wnt5a (protein binding on small-molecule microarray). Briefly: Wnt5a binders on small-molecule microarray, primary screen, biophysical, 635/667 nm fluorescence (AID 1142).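 Note: fluorescence read at 667 nm with signal to noise per printed feature.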 The settings on record: 635 nm fluorescence, higher = more signal.
A short description of experiment [2]: cell viability in Huh7 cells, primary screen, cytotoxicity control for HCV replication inhibitor project, CellTiter-Glo luminescence, basal, 48 h (AID 1143).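 Note: Huh7 hepatoma cells carrying a hepatitis C replication reporter with no stimulus; test concentration not given here.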 The settings on record: Huh7 HCV replicon, higher = more signal, called active from +8 up or from −8 down. On the technique in general: In ATP-based viability assays light output follows the ATP content of the culture.

The nature of experiment [3]: P. aeruginosa biofilm formation inhibitors, primary screen, PAO1 strain, BacTiter-Glo luminescence, LB-PBS (AID 1144). The settings on record: 12 h, higher = more signal.
The nature of experiment [4]: CREB reporter modulators without forskolin, primary screen, cell-based, PC12, CRE-LacZ reporter, unstimulated (AID 1145). The settings on record: no forskolin, luminescence, 4.5 h, higher = more signal, called active from +8 up or from −8 down.
A short description of experiment [5]: CREB reporter modulators under forskolin, primary screen, cell-based, PC12, CRE-LacZ reporter, forskolin-stimulated (AID 1146).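 Note: PC12 cells with 6xCRE LacZ reporter stimulated by forskolin 10 µM; beta-galactosidase reporter signal reflecting CREB driven transcription.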 The settings on record: luminescence, 4.5 h, higher = more signal, called active from +8 up or from −8 down.
Experiment [6] addresses Streptavidin (Streptomyces avidinii) (UniProt P22629). Briefly: streptavidin binders on small-molecule microarray, primary screen, artefact control for SMM compound annotation, biophysical, 635/667 nm fluorescence (AID 1147).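 Note: signal reflects streptavidin binding to arrayed compounds as a control protein.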 The settings on record: streptavidin binding, higher = more signal.
A short description of experiment [7]: small-molecule binders of probe aInhba, primary screen, biochemical, small-molecule microarray, 635/667 nm fluorescence (AID 1148).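 Note: score merges 667nm spot fluorescence with signal-to-noise for antibody binding to printed compounds.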 The settings on record: higher = more signal.
Experiment [8] concerns the target Torsin-1A (Homo sapiens) (UniProt O14656). Nature of the experiment: torsin A binders from cell lysate, primary screen, small-molecule microarray, wild-type, 635/667 nm (AID 1149). The settings on record: COS7 hTOR1A-WT lysate, 635 nm fluorescence, higher = more signal.
For experiment [9] the target is unchanged. Nature of the experiment: small-molecule binders of mutant TOR1A in lysate, primary screen, cell lysate, small-molecule microarray, COS7 lysate, 635/667 nm fluorescence (AID 1150).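 Note: score pools 667 nm emission and signal to noise measuring lysate protein binding.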 The settings on record: COS7 hTOR1A mutant lysate, 635 nm fluorescence, higher = more signal.
The test system of experiment [10] is Sonic hedgehog protein (Shh). Briefly: small-molecule binders of Shh protein, primary screen, biochemical, small-molecule microarray, 635/667 nm fluorescence (AID 1151).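 Note: Shh protein binding to compounds spotted on small-molecule microarray slides; score combines spot fluorescence intensity with signal-to-noise across triplicate slides.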 The settings on record: small-molecule microarray binding, 635 nm fluorescence; higher = more signal.
Experiment [11] is described as follows: E. coli DRC41 culture turbidity changes, primary screen, E. coli filamentation inducer project, strain DRC41, OD650, 48 h (AID 1152).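 Note: E. coli MC1000 strain DRC41 lacking acrAB efflux pump and sulA.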 The settings on record: E. coli DRC41 (acrAB sulA), higher = more signal, called active from +8 up or from −8 down.
Experiment [12] is described as follows: small-molecule binders of probe aLefty1, primary screen, biochemical, small-molecule microarray, 635/667 nm fluorescence (AID 1153).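 Note: score merges spot fluorescence with signal-to-noise ratio from the scanned slide images.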 The settings on record: higher = more signal.
Experiment [13] in a line: PSAC antagonists in infected red cells, primary screen, cell-based, P. falciparum Indochina, OD700, 1 h (AID 1154). The settings on record: P. falciparum Indochina infected RBC osmotic lysis, higher = more signal, called active from +8 up or from −8 down.
A short description of experiment [14]: PSAC antagonists in infected red cells, primary screen, cell-based, P. falciparum Indochina, OD700, 2 h (AID 1155).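 Note: lysis reports solute entry through the parasite surface anion channel PSAC; channel blockers reduce lysis of infected cells.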 The settings on record: P. falciparum Indochina infected erythrocytes, osmotic lysis OD700; higher = more signal, called active from +8 up or from −8 down.
Experiment [15] in a line: osmotic lysis modulators in infected erythrocytes, primary screen, PSAC antagonist project, cell-based, P. falciparum Indochina, OD700, 3 h (AID 1156). The settings on record: higher = more signal, called active from +8 up or from −8 down.
The nature of experiment [16]: PSAC antagonists in infected red cells, primary screen, cell-based, P. falciparum Indochina, OD700, 18 h (AID 1157). The settings on record: P. falciparum Indochina infected erythrocytes, osmotic lysis OD700, 18 h; higher = more signal, called active from +8 up or from −8 down.
Experiment [17] in a line: modulators of S6 phosphorylation in cells, primary screen, cell-based, A549, cytoblot, luminescence, serum-stimulated (AID 1158).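 Note: serum-stimulated A549 lung adenocarcinoma cells; signal is phosphorylated S6 detected by cytoblot immunostaining with HRP secondary.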 The settings on record: A549 phospho-S6 cytoblot, 5 h, higher = more signal.
Experiment [18] addresses NADPH oxidase 2 (Homo sapiens) (UniProt P04839). Briefly: NOX2-dependent H2O2 signal modulators, primary screen, NOX inhibitor project, cell-based, HEK293-NOX2, PMA-stimulated, Amplex Red fluorescence (AID 1159). Note: test concentration not given here. The settings on record: 45 min, higher = more signal, called active from +8 up or from −8 down.
Experiment [19] deals with NADPH oxidase 4 (Homo sapiens) (UniProt Q9NPH5). Nature of the experiment: NOX4-dependent H2O2 signal modulators, primary screen, NOX inhibitor project, cell-based, HEK293-NOX4, tetracycline-induced, Amplex Red fluorescence (AID 1160). The settings on record: 45 min, higher = more signal, called active from +8 up or from −8 down.
Chain of NADPH oxidase 4 (Homo sapiens) (Q9NPH5 whole entry, looked up): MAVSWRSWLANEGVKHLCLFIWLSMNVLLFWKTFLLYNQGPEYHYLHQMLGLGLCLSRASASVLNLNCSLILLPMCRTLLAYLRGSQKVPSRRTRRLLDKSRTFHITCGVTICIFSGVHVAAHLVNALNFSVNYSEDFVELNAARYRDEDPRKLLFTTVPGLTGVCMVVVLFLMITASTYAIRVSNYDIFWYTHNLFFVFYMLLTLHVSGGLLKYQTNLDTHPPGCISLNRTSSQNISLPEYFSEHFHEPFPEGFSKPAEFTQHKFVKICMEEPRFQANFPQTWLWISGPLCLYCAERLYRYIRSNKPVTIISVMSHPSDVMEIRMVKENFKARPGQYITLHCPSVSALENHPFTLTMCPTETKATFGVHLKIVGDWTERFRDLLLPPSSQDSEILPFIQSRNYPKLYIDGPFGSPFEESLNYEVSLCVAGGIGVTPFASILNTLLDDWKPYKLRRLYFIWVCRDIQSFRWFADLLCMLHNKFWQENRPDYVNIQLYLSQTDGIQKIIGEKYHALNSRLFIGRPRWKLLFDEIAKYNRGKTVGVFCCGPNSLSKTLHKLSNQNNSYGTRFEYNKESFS
Experiment [20] has as its target NADPH oxidase 5 (Homo sapiens) (UniProt Q96PH1). Briefly: NOX5-dependent H2O2 signal modulators, primary screen, NOX inhibitor project, cell-based, HEK293-NOX5, Amplex Red fluorescence (AID 1161). The settings on record: HEK293-NOX5, ionomycin, 45 min, higher = more signal.

Activity calls are given as the source filed them. Unless noted, the rule behind the calls is not given here.

Chain of NADPH oxidase 5 (Homo sapiens) (Q96PH1 whole entry, looked up): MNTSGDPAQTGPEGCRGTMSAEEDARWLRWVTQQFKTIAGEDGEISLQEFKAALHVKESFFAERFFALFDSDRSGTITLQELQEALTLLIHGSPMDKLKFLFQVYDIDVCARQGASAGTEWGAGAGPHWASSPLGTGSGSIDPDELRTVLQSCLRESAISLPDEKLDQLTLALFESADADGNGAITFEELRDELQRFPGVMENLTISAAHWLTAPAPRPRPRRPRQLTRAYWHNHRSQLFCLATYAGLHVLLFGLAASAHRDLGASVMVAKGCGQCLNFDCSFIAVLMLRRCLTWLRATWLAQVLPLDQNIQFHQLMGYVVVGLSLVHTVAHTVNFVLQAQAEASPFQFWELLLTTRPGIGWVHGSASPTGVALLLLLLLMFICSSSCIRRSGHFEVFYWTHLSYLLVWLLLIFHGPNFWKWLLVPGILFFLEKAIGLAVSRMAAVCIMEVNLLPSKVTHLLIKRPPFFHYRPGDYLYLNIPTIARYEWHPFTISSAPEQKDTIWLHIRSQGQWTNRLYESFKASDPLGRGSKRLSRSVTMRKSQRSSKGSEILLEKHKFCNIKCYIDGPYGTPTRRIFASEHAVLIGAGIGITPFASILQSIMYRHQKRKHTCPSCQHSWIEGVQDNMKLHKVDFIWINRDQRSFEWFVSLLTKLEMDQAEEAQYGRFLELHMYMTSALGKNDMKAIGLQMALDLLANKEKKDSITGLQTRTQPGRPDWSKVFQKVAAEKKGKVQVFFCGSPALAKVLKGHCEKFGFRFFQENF
Chain of Torsin-1A (Homo sapiens) (O14656 whole entry, looked up): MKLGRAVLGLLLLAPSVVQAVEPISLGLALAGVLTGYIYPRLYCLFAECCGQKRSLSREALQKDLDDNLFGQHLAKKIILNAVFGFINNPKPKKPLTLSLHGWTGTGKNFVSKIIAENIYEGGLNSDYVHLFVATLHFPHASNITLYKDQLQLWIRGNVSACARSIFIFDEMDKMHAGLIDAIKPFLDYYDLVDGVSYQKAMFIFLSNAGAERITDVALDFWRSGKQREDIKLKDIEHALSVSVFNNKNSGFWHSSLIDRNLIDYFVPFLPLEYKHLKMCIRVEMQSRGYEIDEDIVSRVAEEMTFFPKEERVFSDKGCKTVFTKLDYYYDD
Chain of NADPH oxidase 2 (Homo sapiens) (P04839 whole entry, looked up): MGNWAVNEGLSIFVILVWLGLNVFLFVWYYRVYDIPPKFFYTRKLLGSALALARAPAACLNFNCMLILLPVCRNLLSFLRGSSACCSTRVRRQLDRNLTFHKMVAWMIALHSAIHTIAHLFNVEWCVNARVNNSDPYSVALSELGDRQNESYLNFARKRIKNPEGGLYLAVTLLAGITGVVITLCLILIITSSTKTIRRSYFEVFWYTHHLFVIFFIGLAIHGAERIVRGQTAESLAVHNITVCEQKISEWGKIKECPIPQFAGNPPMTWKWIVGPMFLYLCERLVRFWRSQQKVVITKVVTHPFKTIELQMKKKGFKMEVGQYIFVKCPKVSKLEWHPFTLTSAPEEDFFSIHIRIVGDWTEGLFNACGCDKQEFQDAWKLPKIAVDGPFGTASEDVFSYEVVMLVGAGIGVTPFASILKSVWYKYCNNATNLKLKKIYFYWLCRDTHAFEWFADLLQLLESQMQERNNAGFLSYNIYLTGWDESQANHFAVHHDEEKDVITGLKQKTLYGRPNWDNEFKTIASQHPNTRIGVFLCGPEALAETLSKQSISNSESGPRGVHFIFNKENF
Chain of Streptavidin (Streptomyces avidinii) (P22629 whole entry, looked up): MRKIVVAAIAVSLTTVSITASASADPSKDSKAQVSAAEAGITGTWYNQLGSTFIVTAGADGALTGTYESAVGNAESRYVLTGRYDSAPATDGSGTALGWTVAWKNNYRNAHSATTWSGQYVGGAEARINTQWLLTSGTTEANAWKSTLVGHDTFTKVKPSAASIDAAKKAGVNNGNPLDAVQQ

With `CC1CC/C=C\[C@H]2OC34C=CCN(Cc5ccccc5)C(=O)[C@H]3N(C(CO)C(C)C)C(=O)[C@@H]4C2C(=O)O1` (stereo not given in full), the composite z-score in [1] was -0.0818; in [6], -0.854; in [7], -0.0695; with Torsin-1A (Homo sapiens) [8] it was 0.505; in the experiment with Torsin-1A (Homo sapiens) [9], -0.741; in experiment [10], -0.0532. Also, the composite z-score in experiment [12] is -0.149. The z-score is -0.0399 (inactive) in [2]; 1.09 (inactive) in [3]; 2.1 (inactive) in [4]; 1.43 (inactive) in [5]; 0.084 (inactive) in [11]; 1.42 (inactive) in experiment [13]. Further, the z-score in [14] was 0.667 (inactive); in experiment [15] it was 0.97 (inactive); in [16] it was 0.304 (inactive); in [17], -0.529; in experiment [18], 1.84 (inactive); in experiment [19], 0.983 (inactive). In experiment [20], this compound yielded a z-score of 2.21.

Take `CCCC[C@@H](O)C1=C(COC)C[C@H]2C(=O)N(C)C(=O)[C@H]2[C@H]1CO`: the composite z-score in experiment [1] is 0.0849; in experiment [6], 0.45; in [7], -0.128; with Torsin-1A (Homo sapiens) [8] it was 0.32; in the experiment with Torsin-1A (Homo sapiens) [9], 0.227; in experiment [10], 0.882. In [12], this compound came in with a composite z-score of 0.218. The z-score in experiment [2] is -1.61 (inactive); in experiment [3], -1.55 (inactive); in experiment [4], -0.0581 (inactive); in experiment [5] it was -1.18 (inactive); in experiment [11], 2.54 (inactive); in experiment [13], -0.179 (inactive). The z-score in experiment [14] was -1.31 (inactive); in experiment [15] it was -1.12 (inactive); in [16], -2.19 (inactive); in [17], 1.59; in experiment [18], -0.342 (inactive); in experiment [19] it was 0.564 (inactive). In experiment [20], this compound displayed a z-score of 0.819.

As to `COc1cc2c(cc1O)C=[N+](Cc1sc3ccccc3c1Cl)CC2`, the composite z-score in experiment [1] was -0.245; in experiment [6] it was 0.0042; in experiment [7], -0.0308; in the experiment with Torsin-1A (Homo sapiens) [8], 0.166; with Torsin-1A (Homo sapiens) [9], 0.276; in [10] it was 0.66. This compound also gave a composite z-score in experiment [12] of 0.065. The z-score in [2] is -2.33 (inactive); in [3], 0.206 (inactive); in experiment [4], -0.348 (inactive); in experiment [5], 0.982 (inactive); in [11] it was -0.569 (inactive); in experiment [13] it was 5.58 (inactive). Moreover, the z-score was 2 (inactive) in experiment [14]; -0.703 (inactive) in experiment [15]; 1.58 (inactive) in experiment [16]; -0.336 in [17]; -3.84 (inactive) in experiment [18]; -2.35 (inactive) in experiment [19]. In experiment [20], this compound displayed a z-score of -4.02.

Regarding `COCCOC(=O)N1C(=O)[C@@]2(c3cc(C#CC4(O)CCCCCC4)ccc31)[C@H](C(=O)N1CCc3cc(OC)c(OC)cc3C1)[C@H]1C(=O)O[C@H](c3ccccc3)[C@H](c3ccccc3)N1[C@@H]2c1ccc(OCCO)cc1`, the composite z-score in experiment [1] was 0.536; in experiment [6], 1.04; in experiment [7], -0.0736; in the experiment with Torsin-1A (Homo sapiens) [8], 0.71; with Torsin-1A (Homo sapiens) [9] it was 0.362; in [10], 1.58. The compound also gave a composite z-score in experiment [12] of -0.469. The z-score in experiment [2] is -1.38 (inactive); in experiment [3], -0.555 (inactive); in experiment [4], -0.465 (inactive); in [5], 0.581 (inactive); in experiment [11] it was -0.073 (inactive); in experiment [13], 7.39 (inactive). The z-score in experiment [14] was 2.64 (inactive); in experiment [15], 1.41 (inactive); in [16], 1.64 (inactive); in [17] it was 0.272; in experiment [18] it was 1.6 (inactive); in [19], 0.614 (inactive). For the same compound, the z-score in experiment [20] came out at 1.74.
